The record followed here is PubChem BioAssay AID1347131 (National Center for Advancing Translational Sciences (NCATS), 2019).

Screen size: about 410,000 compounds; about 2,000 (0.49%) were called active. Where a call stands in place of a potency, no number is given. Another 8% or so got no clear call; they are omitted. Calls follow the shape of the full dose curve; tested in HEK293 reporter line. This excerpt belongs to a sample that is enriched for actives.
Potency is read from the fitted curve at half-maximal effect.

The test is described as follows: qHTS Assay for Foot and Mouth Disease Virus Antivirals: Primary Screen against the MLPCN compound library. Also: nearly all actives have a fitted effect of over 55% in size. The settings on record: FMDV antiviral cell-based qHTS; series mostly up to 57.9 µM.
Consider `O=C(Oc1cccc(/C=N/Nc2nc(N3CCOCC3)nc(N3CCOCC3)n2)c1)c1ccco1`, for which the Potency result is “inactive”.

In the case of `Cc1ccc(S(=O)(=O)N(C)CC(=O)Nc2ccncc2)cc1`, the Potency entry was “inactive”.

For the compound `Cc1nn2c(-c3cccc(NC(=O)CSc4nc5ccccc5o4)c3)nnc2c2ccccc12`, the Potency result was “inactive”.

Regarding `O=C(CCCc1nc(-c2ccc(Cl)cc2)no1)NC1CCCC1`, the Potency entry is “inactive”.

For `O=C(COc1ccc(Br)cc1)N1CCN(c2ccccc2)CC1`, the Potency result was “inactive”.

Regarding `Cn1c(SCC(=O)NCC2CCCO2)nnc1-c1c[nH]c2ccccc12` (centres undefined), the Potency result is “inactive”.

As for `CCOc1cccc(C(=O)Nc2nnc(-c3ccco3)s2)c1`, the Potency was 11.2 µM (active).

In the case of `COc1ccc(C[C@H]2CN3C(=NC[C@@H]3Cc3ccc(O)cc3)N2C[C@H](C)NC(=O)CCC2CCCCC2)cc1`, the Potency result is “inactive”.

Take `CC1(Cc2cc(Cl)ccc2C(F)(F)F)C(=O)Nc2c(Cl)cccc21` (centres undefined): the Potency entry is “inactive”.

Take `COc1ccc(CCNC(=O)CSc2nnc(-c3ccccc3)c3ccccc23)cc1OC`: the Potency entry is “inactive”.

As for `O=C1C(C=Nc2ccccc2)=C(O)c2ccccc21`, the Potency is 10 µM (active).

Consider `Cc1ccc(-n2ncc3c(N4CCCCC4)ncnc32)cc1`, for which the Potency result was “inactive”.

Take `O=C(CN1CCN(S(=O)(=O)c2ccc(Cl)cc2)CC1)Nc1ccc2c(c1)OCCO2`: the Potency result was “inactive”.

`CCC(=O)N1CCc2cc(S(=O)(=O)CCC(=O)N3CCN(c4ccc(C(C)=O)cc4)CC3)ccc21`: the Potency entry was “inactive”.

Consider `O=S(=O)(Nc1ccccc1Cl)c1ccc2[nH]c(=S)oc2c1`, for which the Potency result was “inactive”.

With `COc1cc2c(cc1OC)CN(C(=O)c1cc(Cl)nc(Cl)c1)CC2`, the Potency entry was “inactive”.

For the compound `Cc1ccccc1C(=O)N1CCC(C(=O)Nc2cc(C(F)(F)F)ccc2N2CCCC2)CC1`, the Potency result was “inactive”.

In the case of `O=C(CCCc1nc2ccccc2s1)N1CCN(S(=O)(=O)c2cccs2)CC1`, the Potency is 25.1 µM (active).

Turning to `O=C(/C=C/Nc1ccc(F)cc1F)c1ccco1`, the Potency was 10 µM (active).

On to `NC(=O)[C@@H]1CC2(CC(c3cccc(NC(=O)CC(c4ccccc4)c4ccccc4)c3)=NO2)CN1C(=O)COc1ccc(Cl)cc1` (some centres undefined), for which the Potency result is “inactive”.

Regarding `CN(C)Cc1n[nH]c(=O)c2ccccc12`, the Potency entry is “inactive”.

As for `CCOc1ccc(CCNC(=O)COC(=O)COc2cc(C)cc(C)c2)cc1OCC`, the Potency entry was “inactive”.

As for `Cc1[nH]c2ccccc2c1C(=O)CN1C(=O)C(=O)N(CCC2=CCCCC2)C1=O`, the Potency result is “inactive”.

In the case of `CCN(CC)c1ccc2c(Cl)c(Br)c(=O)oc2c1`, the Potency was 31.6 µM (active).

Consider `COC(=O)c1c(C)oc(C)c1S(=O)(=O)NCC1CC1`, for which the Potency result was “inactive”.

For the compound `CN1/C(=C\C(=O)c2ccco2)C(C)(C)c2ccccc21`, the Potency result was “inactive”.

Regarding `COc1ccccc1-c1nc(-c2ccccn2)no1`, the Potency was 14.1 µM (active).

Take `CC(NC(=O)C1CCN(CCOc2ccc(Cl)cc2)CC1)c1cccc2ccccc12` (centres undefined): the Potency result is “inactive”.

As to `O=C(COC(=O)/C=C/c1cccs1)Nc1ccc(Cl)cc1F`, the Potency result was “inactive”.

Consider `Cc1cc2nc(-c3nnnn3Cc3ccccc3)c(=O)[nH]c2cc1C`, for which the Potency entry was “inactive”.

Take `CCc1cc(C(=O)N2CCCC(C(=O)c3ccc(Cl)cc3)C2)no1` (centres undefined): the Potency result is “inactive”.

`O=C(Nc1nc(-c2ccc(S(=O)(=O)N3CCCC3)cc2)cs1)C1COc2ccccc2O1` (centres undefined): the Potency entry was “inactive”.

As to `COc1ccc(NC(=O)Nc2c(O)ccc3ccccc23)cc1`, the Potency entry is “inactive”.

As for `Cc1cc(=O)[nH]c(N/N=C/C2=C(N3CCOCC3)C(=C\c3ccc(Cl)cc3)/CC2)n1`, the Potency entry was “inactive”.

As for `CC(=O)N1CCN(c2ccc(NC(=O)c3cccc(F)c3)cc2)CC1`, the Potency result was “inactive”.

For `O=C(Nc1ccccc1)Nc1ccc(O)c2ccccc12`, the Potency entry was “inactive”.

As to `COc1ccc(N(C)S(=O)(=O)c2cccc(C(=O)Nc3nc(C)c(C(C)=O)s3)c2)cc1`, the Potency result was “inactive”.

For the compound `COc1ccccc1CNC(=O)c1ccc(CS(=O)(=O)c2ccccc2C)o1`, the Potency result is “inactive”.

Regarding `COc1ccc(-c2ccc3c(c2)CN(C(=O)C(C)(C)C)Cc2cnnn2-3)cc1`, the Potency entry was “inactive”.

Turning to `O=C(C1=C[C@H](c2ccc3c(c2)OCO3)C[C@H](OCc2ccc(CO)cc2)O1)N1CCN(Cc2ccc3c(c2)OCO3)CC1`, the Potency result was “inactive”.

On to `CC(=O)N(Cc1cc2cc(C)ccc2[nH]c1=O)c1cccc(C)c1C`, for which the Potency entry was “inactive”.

Take `CC(=O)c1ccc(-c2cc([C@H]3[C@H]4C=CC[C@@H](C)[C@@H]4C(=O)N3Cc3ccccc3)ccc2F)cc1`: the Potency entry is “inactive”.

Take `COC(=O)c1[nH]c2ccccc2c1NC(=O)CN1CCN(c2cccc(OC)c2)C(C)C1` (centres undefined): the Potency is 28.2 µM (active).

Regarding `CC1CCC(C(C)C)C(OC(=O)Cn2c(-c3ccc(Br)cc3)[n+](C)c3ccccc32)C1` (centres undefined), the Potency is 15.8 µM (active).

As to `Cc1nn(CC(C)C)c(Cl)c1C(=O)N(C)CC(=O)Nc1ccc(Cl)cc1`, the Potency result was “inactive”.

`COc1cccc(-c2nc(CS(=O)(=O)CC(=O)NCCCc3ccccc3)c(C)o2)c1`: the Potency result is “inactive”.

For the compound `COc1ccc(-c2cc(C(=O)N3CCCCC3)no2)cc1OC`, the Potency entry was “inactive”.

For the compound `O=C(Nc1cccc(-c2ccc(N3CCCCC3)nn2)c1)C(F)(F)F`, the Potency is 14.1 µM (active).

Turning to `Cc1cc(C)c(NS(=O)(=O)c2ccc3c(c2)NC(=O)CC(=O)N3)c(C)c1`, the Potency result is “inactive”.

As to `O=C(COc1ccc(F)cc1)Nc1ccc2nc(SCC(=O)N3CCc4ccccc43)sc2c1`, the Potency result was “inactive”.

As for `COc1ccccc1OCC(=O)Nc1cc(S(=O)(=O)N2CCCCC2)ccc1N1CCCCC1`, the Potency entry is “inactive”.

Consider `CCN(CC)S(=O)(=O)c1cc(-c2nnc(Nc3ccc(OC)c(C(N)=O)c3)c3ccccc23)ccc1C`, for which the Potency entry is “inactive”.

Turning to `C=CCn1c(SCC(=O)Nc2nc3ccccc3s2)nnc1-c1ccccc1O`, the Potency is 25.1 µM (active).

As for `Cc1ccc(Nc2c(C(C)C)c(C)c(C#N)c3nc4ccccc4n23)cc1`, the Potency result was “inactive”.

For the compound `COc1ccc(/C=C/C(=O)Nc2ccccc2)cc1S(=O)(=O)N1CCOCC1`, the Potency is 12.6 µM (active).

On to `C=C1C(C)C2C(Cc3ccccc3)NC(=O)C23OC(=O)/C=C/C(O)CCCC(C)C/C=C/C3C1O` (centres undefined), for which the Potency entry is “inactive”.

For `COc1cc(SC)ccc1C(=O)Nc1nc2ccccc2[nH]1`, the Potency entry is “inactive”.

Regarding `Clc1ccc(-c2cn3cc(Br)ccc3n2)cc1Cl`, the Potency was 14.1 µM (active).

As for `O=C(COc1ccc2c3c(c(=O)oc2c1)CCC3)N1CCN(c2ccc(F)cc2)CC1`, the Potency entry is “inactive”.

As to `CCOC(=O)C1CCN(S(=O)(=O)c2cccc(C(=O)Nc3ccccc3)c2)CC1`, the Potency result was “inactive”.

On to `COc1ccc(NC(=O)CN(C)C(=O)c2cccc(S(=O)(=O)N3CCN(c4ccccc4)CC3)c2)cc1`, for which the Potency result was “inactive”.

For the compound `Cc1occc1C(=O)NNC(=S)Nc1ccccc1`, the Potency result is “inactive”.

Regarding `COc1ccc(C(C)(O)c2nc(-c3ccc(S(C)(=O)=O)cc3)cs2)cc1` (centres undefined), the Potency entry was “inactive”.

Regarding `COC(=O)c1[nH]c2ccc(C)cc2c1NC(=O)CN1CCN(c2ccccc2)CC1`, the Potency result is “inactive”.
